# Data: PubChem BioAssay AID1851 (National Center for Advancing Translational Sciences (NCATS), 2009)
# “And” between values parts separate entries of the source, which are not always exact repeats. Equal values may be shown once. Out of some 16,000 compounds screened, about 5,100 (32%) were called active. Inconclusive results (about 25%) are left out. The list shows a part of the results. A number with no mark means an inactive call. Calls follow the shape of the dose curve; as a rule, active = well fitted curve in the direction sought with a large enough effect; inconclusive = small, poorly fitted or top-dose-only effect, or effect the other way; inactive = no such curve, though single readings can be large or run the other way. Peptide text beside a SMILES is read from it.
# Target: Cytochrome P450 3A4 (Homo sapiens) (UniProt P08684)
# Sequence (P08684 whole entry, looked up): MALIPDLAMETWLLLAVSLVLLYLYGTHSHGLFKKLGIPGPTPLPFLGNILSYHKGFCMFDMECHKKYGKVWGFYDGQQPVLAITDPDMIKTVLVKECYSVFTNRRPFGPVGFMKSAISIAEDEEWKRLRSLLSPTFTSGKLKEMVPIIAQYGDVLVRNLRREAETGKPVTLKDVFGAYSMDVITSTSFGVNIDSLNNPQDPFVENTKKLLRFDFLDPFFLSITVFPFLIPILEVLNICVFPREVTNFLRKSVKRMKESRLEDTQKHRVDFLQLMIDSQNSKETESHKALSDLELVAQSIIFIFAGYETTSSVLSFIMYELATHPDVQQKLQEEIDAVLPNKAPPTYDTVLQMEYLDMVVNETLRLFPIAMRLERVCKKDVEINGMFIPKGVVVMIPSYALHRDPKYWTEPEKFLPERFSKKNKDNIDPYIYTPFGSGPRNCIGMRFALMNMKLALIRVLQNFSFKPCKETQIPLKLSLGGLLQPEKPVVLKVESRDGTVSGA
# Assay: Cytochrome panel assay with activity outcomes
# Settings: recombinant CYP, pro-luciferin dealkylation, luminescence, p450-cyp3a4; series mostly up to 57.1 µM; activity, negative = inhibition: at the top concentration
# % is scaled to controls: 0 for no effect and ±100 for the full control effect.
SMILES,AC50,"activity, negative = inhibition"
C/C(=N/O)[C@@H]1C[C@H](CC(=O)O)C1(C)C,–,-25.4% [at 11.4 µM]
COc1ccccc1S(=O)(=O)Nc1ccc(-c2nnc3n2CCCCC3)cc1,14.1 µM (active),–
CC(/C=C/c1ccccc1)=N/NC(=O)CNC(=O)c1ccc2c(c1)OCO2,6.31 µM (active),–
NC(=O)C1(NC(=O)[C@@H]2CC3(CC(c4cccc(NC(=O)c5cc([N+](=O)[O-])cc([N+](=O)[O-])c5)c4)=NO3)CN2C(=O)c2ccccc2)CC1 (stereo not given in full),3.16 µM (active),–
COc1ccccc1-c1cncnc1N(C)Cc1ccco1,1.26 µM (active),–
COC(=O)[C@@H](NC(=O)Nc1ccc(C(C)=O)cc1)C(C)C,–,-1.62%
CN(N=O)c1ccc(/C=C\c2ccnc3ccccc23)cc1,–,-15.2% [at 11.4 µM]
COc1ccc(-c2nc3ccccc3c(=O)n2N)cc1,–,-5.9% [at 11.4 µM]
O=C(O)CSc1nc2ccccc2[nH]1,–,2.87% [at 11.4 µM]
Clc1ncccc1-c1nc2ccccc2n1Cc1ccccc1,–,6.58% [at 2.29 µM]
Cc1cc(C)c(S(=O)(=O)NCC2CCC(C(=O)NCc3ccc4c(c3)OCO4)CC2)c(C)c1 (stereo not given),0.891 µM (active),–
CCOC(=O)C1CCN(C(=O)C2CCN(c3nc4ccc(OC)cc4s3)CC2)CC1,–,18.5%
O=C(Nc1ccc(Cl)cc1)N1CCc2[nH]c3ccccc3c2C1,14.1 µM (active),–
CCCCn1cnc2c(cnn2-c2ccc(F)cc2)c1=O,–,-2.78%
COc1ccc(NC(=O)CSc2nc(C)c3c(c2C#N)CCCC3)cc1,17.8 µM (active),–
CC(Oc1ccc(O)cc1)(P(=O)(O)O)P(=O)(O)O,–,-9.31%
COC(=O)C(CC(C)C)NC(=O)C(N)Cc1ccccc1 (stereo not drawn) (H-Phe-Leu-OMe; configuration not given here),14.1 µM (active),–
Cc1nc(-c2cccnc2)sc1C(=O)Nc1ccc(F)cc1F,15.8 µM (active),–
CCOc1ccc(C(=O)Cc2cc(OC)c(OC)cc2[N+](=O)[O-])cc1,7.94 µM (active),–
Cc1cc(N2CCOCC2)ncc1[N+](=O)[O-],–,8.16% [at 2.29 µM]
O=C1CC[C@](CCc2nc3ccccc3[nH]2)(c2ccccc2)C(=O)N1,–,-26.9% [at 11.4 µM]
CCOC(=O)c1c(C)c(C(=O)N2CCN(C(=O)c3ccco3)CC2)c(C)n1C,–,-17.8%

SMILES,AC50,"activity, negative = inhibition"
CCC1CC(CSc2ncn[nH]2)OC1=O (stereo not given),–,-23.1%
O=CN1CCN(C[C@H](O)CN2CCCCC2)CC1,–,-4.95% [at 11.4 µM]
CCC(C)c1ccc(Nc2ncccc2C#N)cc1 (stereo not given),–,-6.67% [at 2.29 µM]
COc1ccc(F)cc1S(=O)(=O)NC(Cc1ccccc1)C(N)=O (stereo not given),15.8 µM (active),–
O=C(c1ccccc1)N(Cc1ccco1)C1CCS(=O)(=O)C1 (stereo not given),–,-11.5%
CN1CCN(c2ccnc(-c3ccoc3)n2)CC1,–,-2.76%
CCCCCCCCn1cc(C(C)=O)c(=O)[nH]c1=O,–,-12.5% [at 2.29 µM]
CC(C)Cn1cnc2c(SCc3ccccn3)nc(N)nc21,–,-22.1% [at 11.4 µM]
Cc1ccc(NC(=O)CCC(=O)NNC(=O)c2cccs2)c(C)c1,–,-1.38% [at 2.29 µM]
O=C(Nc1cccc2nsnc12)c1ccc(-c2cccc(Cl)c2)o1,–,1.55% [at 2.29 µM]
CCCC[C@@H]1C[C@H]1C(NC(=O)c1ccco1)c1ccc(Cl)cc1 (stereo not given in full),7.94 µM (active),–
O=C(CSc1nnc2sc3ccccc3n12)NCc1ccco1,–,-18.1% [at 11.4 µM]
COc1ccc(/C=C(/NC(C)=O)C(=O)O)cc1,–,4.62% [at 2.29 µM]
CN(C)CCCn1c2ccccc2c2cnccc21,–,-22.2% [at 11.4 µM]
CC(C)CN1CC[C@@]2(CCCN(C(=O)c3cc(C(F)(F)F)cc(C(F)(F)F)c3)C2)C1,12.6 µM (active),–
Cc1ccc(/C=N/NC(=O)CSc2nc3ccccc3n2C)s1,–,-26.5% [at 2.29 µM]
COc1ccc(O[C@H]2C=C[C@@H](c3ccccc3)O[C@H]2CO/N=C(/C)CCC(=O)OC[C@@H]2O[C@H](c3ccccc3)C=C[C@@H]2Oc2ccc(OC)cc2)cc1,3.98 µM (active),–
Cc1ccc(Cn2cccc(NC(=O)NC3CCCCC3)c2=O)cc1,12.6 µM (active),–
CC(C)Oc1ccc(C2CC(=O)NC3=C2C(=O)CCC3)cc1 (stereo not given),–,-29.8%
N#C/C(=C\c1cccs1)C(=O)NCC1CCCO1 (stereo not given),–,-2.23%
CCOC(=O)N1CCN(C(=O)c2cnc3n(c2=O)CCS3)CC1,–,-1.95%
Nc1ccc(-c2ccc(Nc3cc(S(=O)(=O)O)c(N)c4c3C(=O)c3ccccc3C4=O)cc2)c(S(=O)(=O)O)c1,–,-1.65% [at 11.4 µM]

SMILES,AC50,"activity, negative = inhibition"
COc1ccc(C(=O)N/N=C/c2cccc3cccnc23)cc1,22.4 µM (active),–
O=C(O)[C@@H](O)c1ccc(F)cc1,–,-5.47% [at 11.4 µM]
Cn1c(=O)c2[nH]c(COCc3nc4c([nH]3)c(=O)n(C)c(=O)n4C)nc2n(C)c1=O,–,-0.524% [at 11.4 µM]
Cc1cnc(CNc2ncncc2-c2ccccc2CN(C)C)cn1,3.16 µM (active),–
O=C(CN1C(=O)NC2(CCCC2)C1=O)NCCC1=CCCCC1,–,-28.6%
O=C(Nc1ccc(S(=O)(=O)N2CCCC2)cc1)c1ccc(CN2CCOCC2)cc1,–,-3.74% [at 2.29 µM]
Cc1ccc(C)c(-c2cc(C(=O)Nc3nccs3)c3ccccc3n2)c1,2.82 µM (active),–
CC(C)(CNC(=O)c1ccc([N+](=O)[O-])c(Cl)c1)CNC(=O)c1ccc([N+](=O)[O-])c(Cl)c1,8.91 µM (active),–
Cn1c(CCN2CCCCC2)nc2cc([N+](=O)[O-])ccc21,–,9.92%
CON(c1nc(N(C)C)nc(N(C)C)n1)S(=O)(=O)c1ccccc1Cl,12.6 µM (active),–
O=C(Cc1ccc(Cl)cc1)Nc1cccc(-c2nnc(-c3ccco3)o2)c1,7.94 µM (active),–
CCN(CC)S(=O)(=O)c1cc(C(=O)Nc2ccncc2)ccc1Cl,1 µM (active),–
Cc1nc(Oc2ccc(Cl)cc2)c2oc3ccccc3c2n1,–,5.99% [at 2.29 µM]
COc1ccc(C2=CSC(/N=C/c3ccc(F)cc3)=NN2)cc1,–,0.425% [at 2.29 µM]
CN(C)C(=O)c1ccc(-c2cc(NCc3ccccc3)ncn2)cc1,–,-5.09%
C#CCCCO/N=C1/C[C@@H](O)[C@@H](O)[C@@H]2[C@H]3C(=O)N(c4ccc(F)cc4F)C(=O)[C@@H]3CC[C@@H]12,3.16 µM (active),–
COc1ccc(NC(=O)C2c3cc(OC)c(OC)cc3C(=O)N(C)C2c2cccnc2)cc1OC (stereo not given),25.1 µM (active),–
COc1ccccc1/C=N/NC(=O)CC(=O)Nc1ccc(Cl)c(Cl)c1,7.94 µM (active),–
COC(=O)C/C=C\[C@@H](C)[C@@H](/C=N\OC[C@@H]1O[C@H](c2ccccc2)C=C[C@@H]1Oc1ccc(OC)cc1)NS(=O)(=O)c1ccc(C)cc1,5.01 µM (active),–
COc1ccc(C(=O)c2ccc(OC)c(OC)c2)cc1OC,15.8 µM (active),–
CCOc1ccccc1NC(=O)C(=O)NCC1CCCN1CC (stereo not given),–,-6.39%
Cc1ccccc1C(=O)Nc1cccc(NC(=S)NC(=O)c2cccs2)c1,3.55 µM (active),–

SMILES,AC50,"activity, negative = inhibition"
CCOc1c2ccc(C(=O)NC3CCCc4ccccc43)cc2nn1C (stereo not given),–,-21%
Cc1c(-c2c(C#N)c(N)nc3c2CCCCCC3)cnn1C,7.94 µM (active),–
N[C@@H]1[C@@H]2[C@@H]3C[C@H]4N(CC[C@@]14C(=O)C(=O)O)CC3=CCO[C@@H]2CC(=O)O,–,-11.7% [at 11.4 µM]
Cc1nc(SCC(=O)Nc2ccc(N3CCOCC3)cc2)nc(C)c1C,14.1 µM (active),–
CCc1cc2c(nc1CC)CCN(CC/C(C)=N/O[C@@H](C)c1cn([C@H](CO)Cc3ccccc3)nn1)C2,3.16 µM (active) and 3.98 µM (active),–
CC1=C(C(=O)Nc2cccnc2)C(c2cccnc2)n2nc(-c3cccs3)nc2N1 (stereo not given),14.1 µM (active),–
CC(=O)Oc1cc(C(F)(F)F)ccc1C(=O)O,inactive,–
CCN(CC)c1nc2ccccc2[nH]1,–,-13.8%
O=C(CCN1C(=O)S/C(=C\c2ccccc2)C1=O)Nc1ccc(S(=O)(=O)Nc2nccs2)cc1,5.01 µM (active),–
Cc1cnc(CNc2ncncc2-c2ccc(C(=O)N(C)C)cc2)cn1,12.6 µM (active),–
CC1CN(C(=O)CN2C(=O)NC3(CCCCCC3)C2=O)CC(C)O1 (stereo not given),–,25.3%
Oc1ccccc1-c1cc(-c2ccccc2)no1,–,1.55%
COCC(=O)N1CCC2(CCCN(Cc3cc(C(F)(F)F)cc(C(F)(F)F)c3)C2)CC1,20 µM (active),–
O=C(O)[C@@H]1[C@@H](C(=O)NCc2ccccn2)[C@@H]2C=C[C@@H]1O2,–,-5.18% [at 11.4 µM]
Cc1ccc(-n2c(=O)[nH]cc(C(=O)N3CCc4ccccc43)c2=O)cc1,–,-21.6%
CCOc1cc(/C=N/NC(=O)CN2CCCCC2)ccc1OCc1ccccc1,–,-6.35% [at 2.29 µM]
O=C(O)CCC(=O)N1CCc2cc(S(=O)(=O)NCc3cccs3)ccc21,–,-13.1%
COc1cc(/C=N/NC(=O)c2cccnc2)ccc1OC(=O)c1ccco1,14.1 µM (active),–
CC(=O)O[C@]12CC[N@+]3(C)CCCC[C@@H]3[C-]1Nc1ccccc12,–,0.352% [at 11.4 µM]
